About 79,000 compounds went through this panel and 15% of them were active in at least one assay; those are over-represented in the sample as a whole. The source made the active and inactive calls. Rule as the data show it: active = growth inhibition above about 70%; inactive = the rest.
How the values were obtained:
[1] = NCI Yeast Anticancer Drug Screen. Data for the rad52 strain (AID 147);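 also: 0% = growth of vehicle-treated control cultures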; settings: S. cerevisiae rad52 mutant growth inhibition, active compounds read high
Summary of the method: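 Here a repair-compromised yeast strain receives each compound; its growth is then quantified and normalised to vehicle-only controls.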

[2] = NCI Yeast Anticancer Drug Screen. Data for the wt1 strain (AID 149);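 also: 0% = growth of vehicle-treated wt1 cultures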; settings: S. cerevisiae wt1 strain (SPY 50644) growth inhibition, active compounds read high
Summary of the method: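 Readout: yeast growth inhibition, normalised to vehicle controls, in the wt1 strain exposed to test compounds.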

[3] = NCI Yeast Anticancer Drug Screen. Data for the rad50EPP+ strain (AID 151);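 also: 0% = growth of vehicle-treated control cultures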; settings: S. cerevisiae rad50 mutant strain, active compounds read high
Summary of the method: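 Read-out is yeast growth inhibition relative to vehicle; cells used were the rad50EPP+ strain.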

[4] = NCI Yeast Anticancer Drug Screen. Data for the mgt1 strain (AID 153); settings: S. cerevisiae mgt1 mutant growth inhibition, active compounds read high
Summary of the method: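 Measured: inhibition of mgt1 yeast growth by compound, normalized to vehicle-treated cultures.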

[5] = NCI Yeast Anticancer Drug Screen. Data for the rad50 strain (AID 155);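 also: 0% = growth of vehicle-only cultures of the same strain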; settings: S. cerevisiae rad50 strain growth inhibition, active compounds read high
Summary of the method: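 Compounds were tested on a yeast strain with an engineered DNA damage repair alteration; the reported value is growth inhibition normalised to vehicle treatment.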

[6] = NCI Yeast Anticancer Drug Screen. Data for the mec2-1 strain (AID 157); settings: S. cerevisiae mec2-1 strain, active compounds read high
Summary of the method: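 Using mec2-1 yeast: add compound, measure growth, express inhibition versus vehicle-treated cultures.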

[7] = NCI Yeast Anticancer Drug Screen. Data for the rad14 strain (AID 159);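 also: 0% = growth of vehicle-treated control cultures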; settings: S. cerevisiae rad14 strain growth inhibition, active compounds read high
Summary of the method: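 Compound-treated yeast with a defined DNA-repair lesion; growth inhibition normalised to vehicle-treated cultures.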

[8] = NCI Yeast Anticancer Drug Screen. Data for the sgs1 mgt1 strain (AID 161);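 also: 0% = growth of cultures given vehicle only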; settings: S. cerevisiae sgs1 mgt1 strain, active compounds read high
Summary of the method: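 Percent growth inhibition was derived by comparing compound-exposed mutant yeast with vehicle-exposed cultures. The strain carries alterations in DNA damage repair.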

[9] = NCI Yeast Anticancer Drug Screen. Data for the CLN2oe strain (AID 163);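 also: 0% = growth of vehicle-only control cultures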; settings: S. cerevisiae CLN2oe strain, active compounds read high
Summary of the method: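 Whole-cell yeast growth assay. A strain engineered for altered cell-cycle control received compound, and inhibition relative to vehicle-treated cultures was recorded.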

[10] = NCI Yeast Anticancer Drug Screen. Data for the cln2 rad14 strain (AID 165);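 also: 0% = growth equal to vehicle treated cultures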; settings: S. cerevisiae cln2 rad14 strain, active compounds read high
Summary of the method: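 Yeast strain cln2 rad14, bearing defects in cell cycle control and DNA repair, serves as the test system; values reflect growth inhibition compared with vehicle.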

[11] = NCI Yeast Anticancer Drug Screen. Data for the bub3 strain (AID 167); settings: S. cerevisiae bub3 mutant strain, active compounds read high
Summary of the method: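 Growth of a checkpoint-deficient yeast mutant is measured after compound exposure. Values represent inhibition relative to vehicle.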

[12] = NCI Yeast Anticancer Drug Screen. Data for the wt2 strain (AID 169);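 also: 0% = growth of vehicle-treated yeast cultures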; settings: S. cerevisiae wt2 strain growth inhibition, active compounds read high
Summary of the method: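 Treated yeast vs. vehicle-treated yeast: growth inhibition determined.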

[13] = NCI Yeast Anticancer Drug Screen. Data for the mlh1 strain (AID 171);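 also: 0% = growth of vehicle-treated control cultures of the same strain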; settings: S. cerevisiae mlh1 strain growth inhibition, active compounds read high
Summary of the method: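 A yeast strain with a defined genetic lesion serves as the test organism. Cultures receive compound or vehicle, and growth is measured.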

[14] = NCI Yeast Anticancer Drug Screen. Data for the sgs1 strain (AID 173);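 also: 0% = growth of vehicle-only control cultures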; settings: S. cerevisiae sgs1 mutant, active compounds read high
Summary of the method: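 A genetically defined yeast mutant is incubated with the test compound, and its growth is compared to that of the same strain given vehicle.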

[15] = NCI Yeast Anticancer Drug Screen. Data for the mlh1 rad18 strain (AID 175); settings: S. cerevisiae mlh1 rad18 strain growth inhibition, active compounds read high
Summary of the method: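 Steps: expose repair-defective yeast to compound; measure growth; express inhibition against vehicle-treated controls.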

[16] = NCI Yeast Anticancer Drug Screen. Data for the rad18 strain (AID 177); settings: S. cerevisiae rad18 mutant growth inhibition, active compounds read high
Summary of the method: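 Measured value is growth inhibition of a yeast strain bearing a DNA repair alteration, referenced to vehicle-treated cells.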

[17] = at 5.0 µM (retest, dose inferred, filed as 0.5)
[18] = at 50.0 µM (retest, dose inferred, filed as 5.0)

Measured: growth inhibition

FC(F)(F)c1cc(NC(=S)N2c3ccccc3-n3cccc3C2c2cccnc2)cc(C(F)(F)F)c1 (stereo not drawn)
inactive: [1]; at 1.2 µM -3% | [1]; at 3.7 µM -5% | [1]; at 11.0 µM -9% | [1]; at 33.0 µM -3% | [1]; at 100.0 µM -4% | [2]; at 1.2 µM 2% | [2]; at 3.7 µM -5% | [2]; at 11.0 µM -4% | [2]; at 33.0 µM -6% | [2]; at 100.0 µM -9% | [3]; at 1.2 µM 1% | [3]; at 3.7 µM 6% | [3]; at 11.0 µM 18% | [3]; at 33.0 µM 42% | [3]; at 100.0 µM 57% | [4]; at 1.2 µM -10% | [4]; at 3.7 µM -5% | [4]; at 11.0 µM -17% | [4]; at 33.0 µM -36% | [4]; at 100.0 µM -17% | [5]; at 1.2 µM -13% | [5]; at 3.7 µM -3% | [5]; [17] 10% | [5]; at 11.0 µM 9% | [5]; at 33.0 µM 3% | [5]; [18] 57% | [5]; at 100.0 µM 2% | [6]; at 1.2 µM -5% | [6]; at 3.7 µM -4% | [6]; [17] -6% | [6]; at 11.0 µM -2% | [6]; at 33.0 µM -1% | [6]; [18] 51% | [6]; at 50.0 µM 47.1% | [6]; at 100.0 µM -1% | [7]; at 1.2 µM 2% | [7]; at 3.7 µM 0% | [7]; at 11.0 µM -1% | [7]; at 33.0 µM -3% | [7]; at 100.0 µM -5% | [8]; [17] -3% | [8]; [18] 69% | [8]; at 50.0 µM 44.5% | [9]; at 1.2 µM -3% | [9]; at 3.7 µM -2% | [9]; at 11.0 µM 2% | [9]; at 33.0 µM -1% | [9]; at 100.0 µM -5% | [10]; [17] -10% | [10]; [18] 21% | [10]; at 50.0 µM 43.6% | [11]; at 1.2 µM -1% | [11]; at 3.7 µM -5% | [11]; [17] -3% | [11]; at 11.0 µM -5% | [11]; at 33.0 µM -4% | [11]; [18] 45% | [11]; at 50.0 µM 26.4% | [11]; at 100.0 µM -9% | [12]; at 1.2 µM -2% | [12]; at 3.7 µM -3% | [12]; at 11.0 µM -2% | [12]; at 33.0 µM -1% | [12]; at 100.0 µM 2% | [13]; at 1.2 µM -2% | [13]; at 3.7 µM -1% | [13]; at 11.0 µM -4% | [13]; at 33.0 µM -4% | [13]; at 100.0 µM 6% | [14]; at 1.2 µM -8% | [14]; at 3.7 µM -3% | [14]; at 11.0 µM -2% | [14]; at 33.0 µM -2% | [14]; at 100.0 µM 1% | [15]; [17] -7% | [15]; [18] 69% | [16]; at 1.2 µM -1% | [16]; at 3.7 µM -6% | [16]; at 11.0 µM 0% | [16]; at 33.0 µM -2% | [16]; at 100.0 µM -2%
active: [5]; at 50.0 µM 74.7% | [15]; at 50.0 µM 70.7%

Fc1ccc(NC(=S)SCc2ccc3c(c2)OCO3)cc1F
inactive: [1]; at 1.2 µM 15% | [1]; at 3.7 µM 9% | [2]; at 1.2 µM 6% | [2]; at 3.7 µM 6% | [2]; at 11.0 µM 66% | [3]; at 1.2 µM 0% | [3]; at 3.7 µM 27% | [4]; at 1.2 µM -3% | [4]; at 3.7 µM 12% | [4]; at 11.0 µM 61% | [5]; at 1.2 µM -9% | [5]; at 3.7 µM 22% | [5]; [17] 23% | [5]; at 11.0 µM 57% | [6]; at 1.2 µM -10% | [6]; at 3.7 µM 2% | [6]; [17] -7% | [6]; at 11.0 µM 49% | [7]; at 1.2 µM -9% | [7]; at 3.7 µM 20% | [7]; at 11.0 µM 65% | [8]; [17] 31% | [9]; at 1.2 µM 8% | [9]; at 3.7 µM 28% | [9]; at 11.0 µM 40% | [10]; [17] 21% | [11]; at 1.2 µM -19% | [11]; at 3.7 µM -11% | [11]; [17] 35% | [11]; at 11.0 µM 42%
active: [1]; at 11.0 µM 71% | [1]; at 33.0 µM 98% | [1]; at 100.0 µM 97% | [2]; at 33.0 µM 98% | [2]; at 100.0 µM 97% | [3]; at 11.0 µM 96% | [3]; at 33.0 µM 99% | [3]; at 100.0 µM 99% | [4]; at 33.0 µM 99% | [4]; at 100.0 µM 96% | [5]; at 33.0 µM 99% | [5]; [18] 97% | [5]; at 50.0 µM 92.2% | [5]; at 100.0 µM 98% | [6]; at 33.0 µM 99% | [6]; [18] 99% | [6]; at 50.0 µM 91.7% | [6]; at 100.0 µM 98% | [7]; at 33.0 µM 99% | [7]; at 100.0 µM 94% | [8]; [18] 99% | [8]; at 50.0 µM 92.5% | [9]; at 33.0 µM 99% | [9]; at 100.0 µM 98% | [10]; [18] 99% | [10]; at 50.0 µM 91.8% | [11]; at 33.0 µM 98% | [11]; [18] 99% | [11]; at 50.0 µM 91.8% | [11]; at 100.0 µM 98%
